NS1 inh: blocks influenza NS1 protein function; Potency, µM (doses to about 46.1 µM), for the others: at the highest dose activity, positive = more growth; actives 0.4% (n = 270,000); note: potency is the fitted concentration of half-maximal effect; actives are rising curves; nearly all actives have a fitted effect of over 50% in size
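Recovery from NS1-induced slow growth read by OD600 in budding yeast switched to galactose assay medium (pH 6.0, -URA) at 1:100 dilution. Compound 23 nl per well; the matching strain lacking NS1 serves as control.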
Shiga toxin inh: blocks Shiga toxin action in Vero cells; Vero cells, Shiga toxin protein synthesis inhibition reporter; inhibition, % at 38.7 µM; actives 9.2% (n = 290,000); in the data active = inhibition mostly above about 28%, no sharp cut-off; inactive = mostly below about 43%; note: 0% is about no effect
SARS PLP yeast: SARS-CoV PLP inhibition in yeast | S. cerevisiae expressing SARS-CoV PLpro, growth rescue | AID 485353 | Potency, µM (highest dose often 32.9 µM), inactives show at the highest dose activity, positive = growth rescue, most hits filed as activators | actives 0.19% (n = 330,000); note: potency is the fitted concentration of half-maximal effect; 0% is about no effect; nearly all actives have a fitted effect of over 55% in size
CHX counter: counter-screen hit for Shiga toxin inhibitors, cycloheximide; max response, %; actives 12% (n = 300,000); cell reporter, cycloheximide protein synthesis inhibition counterscreen; in the data active = max response mostly above about 13%, no sharp cut-off; inactive = mostly below about 14%; note: read at 38.3 µM for the half of the compounds with a filed dose; 0% is about no effect
Pf growth 96h: P. falciparum growth inhibition at 96 hours | P. falciparum luciferase reporter growth, 96 h | Potency, µM (highest dose often 28.7 µM), for inactives: at the top dose activity change, negative = inhibition, actives largely listed as inhibitors | actives 6.9% (n = 320,000) | AID 504834; active = well fitted inhibition curve with a large enough effect; inconclusive = small, poorly fitted or top-dose-only effect, or another doubt; inactive = no such curve, though single readings can be large or run the other way; note: potency is the fitted concentration of half-maximal effect; % is set by controls: 0 for no effect and ±100 for the full control effect
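Compounds incubated with erythrocytes infected by luciferase-expressing P. falciparum (2% hematocrit, 0.05% parasitemia final) for 96 hours, 37 C in 5% CO2. Growth inhibition scored as decreased luciferase luminescence.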
Pf growth 48h: inhibits P. falciparum growth in the first generation, 48 h. P. falciparum luciferase growth in erythrocytes, 48 h. Potency, µM (doses to about 28.7 µM), inactives show top-dose activity change, negative = inhibition, hits mostly inhibitors. actives 5.9% (n = 310,000). AID 504832; active = well fitted inhibition curve with a large enough effect; inconclusive = small, poorly fitted or top-dose-only effect, or another doubt; inactive = no such curve, though single readings can be large or run the other way; note: potency is the fitted concentration of half-maximal effect; % is set by controls: 0 for no effect and ±100 for the full control effect
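Parasite viability was followed by luminescence of a genomically integrated firefly luciferase. Cultures held 0.1% parasitemia at 2% hematocrit (final), incubated under 5% CO2 at 37 C.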
* = called active by the depositor; ? = inconclusive; · = no result shown; + = active, no number; ! = not confirmed by another sample. In the library only some 21% were active in any assay of this set; here they are far more common. Unless noted, calls come from the whole dose curve.

SMILES | NS1 inh | Shiga toxin inh | SARS PLP yeast | CHX counter | Pf growth 96h | Pf growth 48h
COc1ccc(NC(=O)c2ccc(C)o2)c([N+](=O)[O-])c1 | 3% | 39 | 13% | 22* | 30% | 129%
COc1cccc(COc2nc3c(c(=O)n(C)c(=O)n3C)n2C)c1 | 1% | -7 | 0% | -3 | 4.1µM* | 23%
COc1ccc([C@@H]2Sc3cc(OC)ccc3N(CCN(C(C)C)C(C)C)C(=O)[C@H]2OC(C)=O)cc1 | -13% | -5 | 0% | -6 | ? | 12µM*
Cc1ccc(SCC(=O)NC2CCCCCC2)cc1 | -11% | 67* | 1% | 30* | 34% | 65%
C/C(=N\NC(N)=S)C12CC3CC(CC(C3)C1)C2 | -6% | -7 | 7% | -3 | 5.2µM* | ·
CC(Oc1ccc(F)cc1)C(=O)Nc1nc(-c2ccccn2)cs1 (stereo not drawn) | · | · | · | · | 2.3µM* | 2.6µM*
COc1ccccc1C(=O)NCCC(=O)NCc1cccs1 | · | · | 8% | · | 29% | 12%
CN(C)CC(C)(C)CNC(=O)C1CCN(Cc2ccccc2O)CC1 | -14% | -2 | 2% | 2 | -11% | -12%
O=C1Cc2ccccc2N1c1c(Cl)cccc1Cl | 10% | 3 | 6% | -3 | 3.3µM* | -29%
Clc1cccc(N/N=C/c2ccc(N3CCOCC3)s2)c1 | 10% | 18 | -59% | 23* | ? | ?
Cc1ccc(S(=O)(=O)NCCCN2CCOCC2)cc1C | 0% | -14 | 5% | -2 | · | -10%
Cc1ccc(NC(=O)Cc2ccc(-c3ccccc3)cc2)nc1 | -2% | 50 | -6% | -3 | 24% | 1%
Cc1ccccc1N1CCN(c2ncnc3c2cnn3Cc2ccc(Cl)cc2)CC1 | -32% | -1 | -11% | -1 | 18% | ?
CC(=O)N1c2ccccc2NC2=C(C(=O)CC(C)(C)C2)C1c1cccn1C (stereo not drawn) | · | -10 | 3% | -3 | ? | -18%
CSc1ncccc1C(=O)OCc1c(F)cccc1Cl | -7% | 91* | -10% | 21* | 17% | -1%
COc1ccccc1S(=O)(=O)CC(O)COc1ccc(C#N)cc1 (stereo not drawn) | 9% | 24 | 0% | 12 | 22% | 22%
COc1cc(C(=O)Nc2cccc(-c3cn4cccnc4n3)c2)cc(OC)c1OC | · | 14 | 5% | 3 | ? | ?
COc1ccc(NC(=O)c2ccc([N+](=O)[O-])s2)c([N+](=O)[O-])c1 | · | 46* | 0% | 25 | ? | 47%
CCN1CCN(c2nc3c(C)cccn3c(=O)c2/C=C(\C#N)S(=O)(=O)c2ccc(Cl)cc2)CC1 | 2% | -7 | 0% | -1 | 13% | -10%
Cc1ccc2sc(-c3ccc(NC(=O)CCN4C(=O)c5ccccc5C4=O)cc3)nc2c1 | 4% | 85* | -2% | 50* | 9.3µM* | 137%
Cc1cc(Cl)cc2sc(NC(=O)C3CC3)nc12 | -1% | 15 | 3% | 11* | 68% | 38%
COc1ccccc1Cn1nc(C(=O)O)c2ccccc2c1=O | -14% | 43* | 11% | 20* | 47% | 29%
CCC(=O)NC(=S)Nc1ccc(NC(=O)c2ccc(Br)o2)cc1 | -6% | 112* | 4% | 16 | 0% | ?
COc1ccc(S(=O)(=O)NCCN2CCOCC2)cc1Br | -5% | -10 | 17% | -1 | 10µM* | 1%
S=c1[nH]nc(-c2ccco2)n1/N=C/c1ccc(Cl)cc1 | -23% | -3 | -4% | -4 | 9% | -6%
SMILES | NS1 inh | Shiga toxin inh | SARS PLP yeast | CHX counter | Pf growth 96h | Pf growth 48h
Cc1cc(C)cc(NC(=O)COC(=O)CC2CCCC2)c1 | · | · | -3% | · | 5% | -17%
C[C@@H]1C(=O)O[C@H]2[C@H](O)[C@@]34[C@H]5CC(C(C)(C)C)[C@]36[C@H](OC(=O)[C@H]6O)O[C@]4(C(=O)O5)[C@@]12O (stereo partly drawn) | · | -13 | · | 11 | · | ·
Cc1[nH]c2ccccc2c1/C=N/n1cnnc1 | -1% | 13 | 0% | -2 | -3% | -13%
CCOC(=O)COn1c(=O)c(-c2cccs2)[n+]([O-])c2ccccc21 | -145% | 30 | -2% | 33* | ? | 42%
O=[N+]([O-])c1cccc(CNc2ccc3c(c2)CCC3)c1 | 5% | + | -50% | 19 | -24% | 5%
CCOC(=O)C1(CCOc2ccccc2)CCN(Cc2cccc3c2OCO3)CC1 | -1% | -14 | 0% | -1 | -1% | ?
Cc1nc2ncccn2c1-c1csc(NCc2ccco2)n1 | -4% | 9 | 3% | 11 | 1% | ?
O=C(ONC1=NCCCCC1)c1c(F)cccc1F | -36% | -3 | -26% | 18* | -50% | 13µM*
COc1cccc(CN(C)C(=O)C2CCC(=O)N(Cc3cccc(F)c3)C2)c1 (stereo not drawn) | 8% | -24 | 1% | 1 | ? | -9%
O=C(OCCN1CCCCC1)c1c[nH]c2ccccc12 | 0% | · | · | · | 16% | 7%
CC12CCC(C(=O)O)(C/C1=N\O)C2(C)C (stereo not drawn) | 18% | -3 | 11µM*! | -1 | 7% | 7%
Cc1ccc(Cl)cc1N1CCN(C(=O)C(C)n2ncn3cccc3c2=O)CC1 (stereo not drawn) | -1% | -2 | -1% | 1 | 7% | -7%
Cc1cc(C)n(CCc2nc(-c3ccco3)cs2)n1 | 7% | 24 | 5% | -1 | -39% | ·
O=C(N/N=C/c1ccc(-c2ccc([N+](=O)[O-])cc2)o1)C(O)c1ccccc1 (stereo not drawn) | -22% | 13 | 7% | 0 | -5% | -2%
CC12C=CC(=O)C=C1CCC1C2=CCC2(C)C1CC[C@@H]2C(=O)CN1CCN(c2cc(N3CCCC3)nc(N3CCCC3)n2)CC1 (stereo partly drawn) | · | 20 | · | -2 | · | ·
Cc1onc(-c2ccccc2)c1C(=O)OCCOc1ccc([N+](=O)[O-])cc1[N+](=O)[O-] | 2% | 21 | -2% | -2 | 4.1µM* | ·
NC(=O)N=Nc1c(O)n(Cc2ccccc2)c2ccc(Br)cc12 | 5% | -9 | -2% | 6 | ? | 5%
Nc1[nH]n(-c2ccccc2)c(=O)c1N=Nc1ccccc1[N+](=O)[O-] | -2% | 25 | -3% | 13* | ? | ·
COc1ccc(OC)c(NC(=O)CC2SC(=Nc3ccc(F)cc3)N(CCC3=CCCCC3)C2=O)c1 (stereo not drawn) | 15% | -1 | 11% | 13* | 4.1µM* | ?
COc1ccc(/C=N/n2cnn(Cc3ccccc3Cl)c2=S)cc1 | · | 44 | 2% | 36* | -3% | 412%
CCOC(=O)c1c(C)c(C(=O)Nc2ccc3c(c2)OCO3)c(C)n1C | -2% | 41* | -2% | 14 | -35% | ?
Clc1cccc(Nc2ncnc3ccc(Br)cc23)c1 | -171% | -13 | -37% | -5 | 4.1µM* | 3.7µM*

Source: PubChem (National Center for Advancing Translational Sciences (NCATS))
